Measured values from the supplement of paper PMC4380459.

System: tubulin (bovine brain)
Test: tubulin polymerization end-point dOD, fold change relative to DMSO vehicle; higher = more polymerization (stabilization)
Details: 50 µM; 60 min; 37 °C
Procedure, shortened: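 Using the Cytoskeleton HTS-Tubulin polymerization kit, 4 mg/ml bovine brain tubulin in G-PEM buffer (PIPES pH 6.9, MgCl2, EGTA, GTP) was combined on ice in 384-well plates with compound at a final 50 μM in 0.5% DMSO. After warming to 37°C in a Tecan reader, the plates were read at 340 nm once a minute for 1 hour. Values give the end-point change in optical density as percent fold change over DMSO vehicle, normalized per run with the means and standard deviations of DMSO and reference-control wells.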

| Compound | tubulin polymerization end-point dOD [%] |
| --- | --- |
| O=C(Nc1ccccc1Cl)N(Cc1cccs1)Cc1cc2cc3c(cc2[nH]c1=O)OCCO3 | -17.8 |
| Cc1cc2cc(CN(CC3CCCO3)C(=S)Nc3ccccc3)c(=O)[nH]c2cc1C (stereo not given) | -20.3 |
| O=c1[nH]c(/C=C/c2ccccc2)nc2sc3c(c12)CCCC3 | -32.9 |
| COc1ccccc1NC(=O)CSc1nnc(-c2cccnc2)n1-c1ccccc1C | -57.2 |
| Cc1cc(C(=O)Nc2nc3cc4c(cc3s2)OCCO4)c2c(C)nn(C)c2n1 | 28.4 |
| CCc1ccccc1NC(=O)CSc1nc2cc3c(cc2cc1C#N)OCCO3 | -23.9 |
| CCCn1c(SCC(=O)Nc2ccccc2OC)nnc1-c1cccnc1 | -56.1 |
| N#Cc1ccsc1NC(=O)C1COc2ccccc2C1 (stereo not given) | -10.4 |
| Cc1ccc(C(=O)Nc2nc3ccc(Cl)cc3s2)cn1 | -82.9 |
| Cc1cc2cc3c(cc2nc1SCC(=O)NCCc1ccccc1)OCCO3 | 130 |
| COc1ccc2cc(CN(CC3CCCO3)C(=O)Nc3ccc(Cl)cc3)c(=O)[nH]c2c1 (stereo not given) | -0.367 |
| CS(=O)(=O)N1CCCc2cc(C(=O)Cn3cnc4scc(-c5ccc(F)cc5)c4c3=O)ccc21 | -30.9 |
| Nc1nc(SCC(=O)NC2CCCCC2)nc2sc3c(c12)CCCC3 | -12 |
| Oc1ccccc1-c1nc2cnccn2c1NCc1ccc2c(c1)OCO2 | -6.54 |
| CC(=O)c1c(C)[nH]c(C(=O)Nc2ccc(N3CCCC3)cc2)c1C | 27.6 |
| Cc1cnc(C(=O)Nc2ncc(Cc3ccc(C)c(Cl)c3)s2)cn1 | -19.2 |
| O=C(c1cncn1-c1ccccc1)N1CCN(c2cccc(Cl)c2)CC1 | -50 |
| COc1ccc2cc(CN(Cc3cccs3)C(=O)Nc3ccccc3Cl)c(=O)[nH]c2c1 | -57.2 |
| COc1ccc2nc(SCC(=O)Nc3ccccc3Br)c(C#N)cc2c1 | 14.8 |
| O=C1N/C(=N/N=C/c2ccccc2O)SC1Cc1cc(C(F)(F)F)ccc1Cl (stereo not given) | -23 |
| COC(=O)Nc1nc2cc(C(=O)c3ccccc3)ccc2[nH]1 [Mebendazole] | 6.22 |
| CCc1ccccc1NC(=O)CSc1nc2cc3c(cc2cc1CC)OCO3 | -65 |
| COc1ccc2nc(SCC(=O)NCCc3ccc(OC)c(OC)c3)c(C)cc2c1 | -15 |
| N#Cc1cc2cc3c(cc2nc1SCC(=O)Nc1ccccc1Cl)OCCO3 | 17.2 |
| CCOc1ccc(S(=O)(=O)Nc2cc(Br)c3oc(C)c(C(C)=O)c3c2)cc1 | -25.4 |
| COc1cc(C(=O)Nc2ccc3c(c2)CCN3C(C)=O)cc2c1OCCO2 | -17 |
| O=C(Nc1ccc(Cl)cc1)N(Cc1cc2cc3c(cc2[nH]c1=O)OCCO3)CC1CCCO1 (stereo not given) | -20.7 |
| CN(C)c1ccc(/C=N/NC(=O)c2cccc(F)c2)cc1 | 27.6 |
| Cc1cccc(N2CCN(C(=O)c3cc(Cl)ccc3Cl)CC2)c1 | -45.7 |
| O=C(Nc1ccc(CNc2ncnc3cc(Cl)ccc23)cc1)C1CC1 | 8.64 |
